Drawing on PubChem BioAssay (NCI), this text covers growth inhibition for ten compounds.

Test [1] is described as follows: NCI Yeast Anticancer Drug Screen. Data for the rad50 strain (AID 155).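 Further: 0% = growth of vehicle-only cultures of the same strain.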 The settings on record: S. cerevisiae rad50 strain growth inhibition, hits give high values. Put shortly:
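A DNA repair-deficient yeast mutant serves as the test organism; compound-induced growth inhibition is calculated against vehicle-treated cells.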

A short description of test [2]: NCI Yeast Anticancer Drug Screen. Data for the mec2-1 strain (AID 157). The conditions noted are these: S. cerevisiae mec2-1 strain, hits give high values. Put shortly:
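Mutant yeast (mec2-1) grown with compound; growth inhibition relative to vehicle control reported.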

A short description of test [3]: NCI Yeast Anticancer Drug Screen. Data for the sgs1 mgt1 strain (AID 161).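 Further: 0% = growth of cultures given vehicle only.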 The conditions noted are these: S. cerevisiae sgs1 mgt1 strain, hits give high values. Put shortly:
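Growth of a repair-deficient yeast mutant was monitored after compound treatment and expressed as inhibition relative to vehicle-treated cultures.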

Test [4] in a line: NCI Yeast Anticancer Drug Screen. Data for the cln2 rad14 strain (AID 165).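 Further: 0% = growth equal to vehicle treated cultures.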 The settings on record: S. cerevisiae cln2 rad14 strain, hits give high values. Put shortly:
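Readout is yeast growth inhibition versus vehicle-treated controls, using a strain with cln2 and rad14 alterations exposed to compound.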

Test [5] in a line: NCI Yeast Anticancer Drug Screen. Data for the bub3 strain (AID 167). The settings on record: S. cerevisiae bub3 mutant strain, hits give high values. Put shortly:
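Inhibition values come from growth of compound-treated mutant yeast normalised to vehicle-treated controls.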

Test [6] in a line: NCI Yeast Anticancer Drug Screen. Data for the mlh1 rad18 strain (AID 175). The settings on record: S. cerevisiae mlh1 rad18 strain growth inhibition, hits give high values. The essentials:
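Genetically defined yeast (DNA repair-deficient) exposed to compounds; growth inhibition determined relative to vehicle.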

[7] abbreviates: at 5.0 µM (retest, dose inferred, filed as 0.5).
[8] abbreviates: at 50.0 µM (retest, dose inferred, filed as 5.0).

About 79,000 compounds went through this panel and 15% of them were active in at least one assay; those are over-represented in the sample as a whole. Unmarked numbers belong to inactive results. The source made the active and inactive calls. No stated cut-off is given here; in the data, active means growth inhibition above about 70%; inactive means the rest.

For the compound `CC(=O)OC[C@@H](OC(C)=O)[C@H](OC(C)=O)c1cnn(-c2ccccc2)n1`, the growth inhibition in test [1] (setting [7]) is -3%; in test [1] (setting [8]), -11%; in test [1] (at 50.0 µM), -0.85%; in test [2] (setting [7]), -1%; in test [2] (setting [8]), -6%; in test [2] (at 50.0 µM), 3.15%. Also, the growth inhibition in test [3] (setting [7]) was -4%; in test [3] (setting [8]), 14%; in test [3] (at 50.0 µM) it was 3.25%; in test [4] (setting [7]), -1%; in test [4] (setting [8]) it was -2%; in test [4] (at 50.0 µM), -5.7%. In addition, the growth inhibition in test [5] (setting [7]) was 13%; in test [5] (setting [8]) it was 29%; in test [5] (at 50.0 µM) it was 71.8% (active); in test [6] (setting [7]), 3%; in test [6] (setting [8]) it was -3%; in test [6] (at 50.0 µM), 12.8%.

On to `Nc1cccc2c1C(=O)c1ccc(Cl)cc1C2=O`, for which the growth inhibition was 69% in test [1] (setting [7]); 81% (active) in test [1] (setting [8]); 93.7% (active) in test [1] (at 50.0 µM); 18% in test [2] (setting [7]); 34% in test [2] (setting [8]); 71.8% (active) in test [2] (at 50.0 µM). The growth inhibition in test [3] (setting [7]) was 4%; in test [3] (setting [8]) it was 61%; in test [3] (at 50.0 µM), 55%; in test [4] (setting [7]), 0%; in test [4] (setting [8]) it was 6%; in test [4] (at 50.0 µM), -17.6%. For the same compound, the growth inhibition is 12% in test [5] (setting [7]); 39% in test [5] (setting [8]); 85.4% (active) in test [5] (at 50.0 µM); 15% in test [6] (setting [7]); 60% in test [6] (setting [8]); 44.8% in test [6] (at 50.0 µM).

With `COc1ccc(/C(C#N)=C/c2ccncc2)cc1`, the growth inhibition in test [1] (setting [7]) is 1%; in test [1] (setting [8]), 28%; in test [1] (at 50.0 µM) it was 73.2% (active); in test [2] (setting [7]), -49%; in test [2] (setting [8]) it was 14%; in test [2] (at 50.0 µM), 39.2%. For the same compound, the growth inhibition is -2% in test [3] (setting [7]); 28% in test [3] (setting [8]); 68% in test [3] (at 50.0 µM); 4% in test [4] (setting [7]); 23% in test [4] (setting [8]); 46.4% in test [4] (at 50.0 µM). For the same compound, the growth inhibition was 7% in test [5] (setting [7]); 67% in test [5] (setting [8]); 77.4% (active) in test [5] (at 50.0 µM); -3% in test [6] (setting [7]); 28% in test [6] (setting [8]); 51.3% in test [6] (at 50.0 µM).

In the case of `CN(C)C1=NC2=S(SC(Nc3ccccc3)=N2)S1` (stereo not given), the growth inhibition in test [1] (setting [7]) is -4%; in test [1] (setting [8]), 15%; in test [1] (at 50.0 µM), 10.8%; in test [2] (setting [7]), -7%; in test [2] (setting [8]), 33%; in test [2] (at 50.0 µM), -1%. The growth inhibition was 10% in test [3] (setting [7]); 28% in test [3] (setting [8]); -19.1% in test [3] (at 50.0 µM); 10% in test [4] (setting [7]); 24% in test [4] (setting [8]); -0.75% in test [4] (at 50.0 µM). Further, the growth inhibition was 3% in test [5] (setting [7]); 20% in test [5] (setting [8]); 44% in test [5] (at 50.0 µM); 24% in test [6] (setting [7]); 43% in test [6] (setting [8]); -7.4% in test [6] (at 50.0 µM).

As to `O=c1c2ccccc2ncn1Cc1ccccc1[N+](=O)[O-]`, the growth inhibition is -2% in test [1] (setting [7]); 14% in test [1] (setting [8]); -31.8% in test [1] (at 50.0 µM); -2% in test [2] (setting [7]); 7% in test [2] (setting [8]); -9.1% in test [2] (at 50.0 µM). In addition, the growth inhibition is 0% in test [3] (setting [7]); 23% in test [3] (setting [8]); -7% in test [3] (at 50.0 µM); -11% in test [4] (setting [7]); -17% in test [4] (setting [8]); 73.3% (active) in test [4] (at 50.0 µM). Besides, the growth inhibition in test [5] (setting [7]) is -1%; in test [5] (setting [8]), 42%; in test [5] (at 50.0 µM), 26.2%; in test [6] (setting [7]), 0%; in test [6] (setting [8]) it was 18%; in test [6] (at 50.0 µM), -6.15%.

With `N=Cc1cc([N+](=O)[O-])ccc1O`, the growth inhibition in test [1] (setting [7]) was -5%; in test [1] (setting [8]) it was 94% (active); in test [1] (at 50.0 µM), 96.8% (active); in test [2] (setting [7]) it was -1%; in test [2] (setting [8]), 98% (active); in test [2] (at 50.0 µM), 93% (active). Further, the growth inhibition in test [3] (setting [7]) is -2%; in test [3] (setting [8]), 93% (active); in test [3] (at 50.0 µM) it was 98.5% (active); in test [4] (setting [7]) it was 16%; in test [4] (setting [8]), 95% (active); in test [4] (at 50.0 µM) it was 94.5% (active). Further, the growth inhibition in test [5] (setting [7]) was -20%; in test [5] (setting [8]), 96% (active); in test [5] (at 50.0 µM), 71.3% (active); in test [6] (setting [7]), 12%; in test [6] (setting [8]), 98% (active); in test [6] (at 50.0 µM) it was 98.2% (active).

As for `CC(=O)Sc1ccc(Br)cc1`, the growth inhibition in test [1] (setting [7]) was 0%; in test [1] (setting [8]) it was 73% (active); in test [1] (at 50.0 µM) it was 45.3%; in test [2] (setting [7]) it was 3%; in test [2] (setting [8]), 52%; in test [2] (at 50.0 µM), 36.9%. Also, the growth inhibition in test [3] (setting [7]) is 3%; in test [3] (setting [8]) it was 60%; in test [3] (at 50.0 µM) it was 34.9%; in test [4] (setting [7]), -1%; in test [4] (setting [8]), 40%; in test [4] (at 50.0 µM), -2.05%. The growth inhibition in test [5] (setting [7]) was 1%; in test [5] (setting [8]), 68%; in test [5] (at 50.0 µM) it was 60.3%; in test [6] (setting [7]), -2%; in test [6] (setting [8]) it was 76% (active); in test [6] (at 50.0 µM), 71.2% (active).

Regarding `CC(=O)c1ccc(Cl)c(N=Cc2cc(Br)ccc2O)c1`, the growth inhibition in test [1] (setting [7]) is 55%; in test [1] (setting [8]), 77% (active); in test [1] (at 50.0 µM), 68.4%; in test [2] (setting [7]), 35%; in test [2] (setting [8]), 81% (active); in test [2] (at 50.0 µM), 70.4% (active). For the same compound, the growth inhibition was 57% in test [3] (setting [7]); 95% (active) in test [3] (setting [8]); 67.4% in test [3] (at 50.0 µM); 34% in test [4] (setting [7]); 56% in test [4] (setting [8]); 24.4% in test [4] (at 50.0 µM). Also, the growth inhibition in test [5] (setting [7]) is 52%; in test [5] (setting [8]) it was 98% (active); in test [5] (at 50.0 µM), 78.2% (active); in test [6] (setting [7]), 64%; in test [6] (setting [8]) it was 96% (active); in test [6] (at 50.0 µM), 61.5%.

Consider `C#CCNC1=CC(=O)CCC1`, for which the growth inhibition in test [1] (setting [7]) was -14%; in test [1] (setting [8]), 16%; in test [1] (at 50.0 µM), -12.1%; in test [2] (setting [7]), 0%; in test [2] (setting [8]), -1%; in test [2] (at 50.0 µM), 9.55%. Further, the growth inhibition is -3% in test [3] (setting [7]); -10% in test [3] (setting [8]); -4.55% in test [3] (at 50.0 µM); 17% in test [4] (setting [7]); 6% in test [4] (setting [8]); 58.5% in test [4] (at 50.0 µM). Further, the growth inhibition is 14% in test [5] (setting [7]); -13% in test [5] (setting [8]); 35.5% in test [5] (at 50.0 µM); -4% in test [6] (setting [7]); 1% in test [6] (setting [8]); 17.6% in test [6] (at 50.0 µM).

Consider `COc1cccc2c1C(=O)c1c(O)c3c(c(O)c1C2=O)C[C@@](O)(/C(C)=N/NC(=O)c1ccc(Cl)c(Cl)c1)C[C@@H]3OC1CC(N)C(O)C(C)O1` (stereo not given in full), for which the growth inhibition in test [1] (setting [7]) is 89% (active); in test [1] (setting [8]), 99% (active); in test [1] (at 50.0 µM), 42%; in test [2] (setting [7]), 25%; in test [2] (setting [8]), 99% (active); in test [2] (at 50.0 µM) it was 50.4%. Moreover, the growth inhibition in test [3] (setting [7]) is 25%; in test [3] (setting [8]), 99% (active); in test [3] (at 50.0 µM), 44.6%; in test [4] (setting [7]), 5%; in test [4] (setting [8]), 98% (active); in test [4] (at 50.0 µM), 72.7% (active). The growth inhibition was 43% in test [5] (setting [7]); 99% (active) in test [5] (setting [8]); 98.5% (active) in test [5] (at 50.0 µM); 33% in test [6] (setting [7]); 99% (active) in test [6] (setting [8]); 52.6% in test [6] (at 50.0 µM).
